Compounds with a hit are over-represented: about 4.1% of the library has one in this group of screens.
hcDAF-12 act: activators of H. contortus DAF-12 nuclear receptor | HEK293 hcDAF-12 lit1-tk-luc reporter, luminescence; 0% DMSO, 100% Δ7-dafachronic acid | activation, % at 6.8 µM | hit rate 1.4% among 370,000;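 active means activation above the mean of all tested compounds plus 3 SD, cut at about 5.5% in these data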
DAX1 inh-1: inhibitors of DAX1 repression of SF-1 activated StAR promoter; inhibition, % at 6.8 µM; HEK293T StAR-luciferase reporter, SF-1/DAX-1 repression relief; AID 652010; hit rate 1.1% among 370,000;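 active means inhibition above the mean over all tested compounds plus 3 SD, cut at about 3.6% in these data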;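 further: higher inhibition means more luminescence from relief of DAX-1 repression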
DAX1 inh-2: NR0B1 (DAX1) inhibition; P51843; HEK293 Gal4-DAX1 luciferase reporter, luminescence; inhibition, % at 6.75 µM; hit rate 0.99% among 340,000; AID 504766;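 active means inhibition above the mean over all tested compounds plus 3 SD, cut at about 4.2% in these data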;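 further: inhibition shows as a rise in luminescence from relieved DAX1 repression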
Target sequence (P51843 207-470 limits assumed): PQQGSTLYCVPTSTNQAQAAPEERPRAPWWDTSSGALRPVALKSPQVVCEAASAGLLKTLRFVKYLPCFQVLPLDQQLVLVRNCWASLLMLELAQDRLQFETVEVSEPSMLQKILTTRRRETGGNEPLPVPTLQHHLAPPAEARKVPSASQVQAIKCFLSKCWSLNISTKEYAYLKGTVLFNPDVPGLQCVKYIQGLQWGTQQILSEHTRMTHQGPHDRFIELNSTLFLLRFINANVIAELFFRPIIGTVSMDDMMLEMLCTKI
ssDAF-12 act: S. stercoralis DAF-12 activation, primary screen; HEK293 ssDAF-12/GRIP1 lit1-tk-luc reporter, luminescence; % of 3 µM dafachronic acid response; activation, % at 6.8 µM; hit rate 1% among 370,000; AID 652126;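 active means activation above the mean over all tested compounds plus 3 SD, cut at about 0.9% in these data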
hgDAF12 agonist: activates the H. glycines DAF-12 receptor ligand-binding domain; activation, % at 6.8 µM; HEK293 GAL4-hgDAF12 UAS-luciferase reporter, agonist luminescence; normalized to butyrate control; hit rate 1.8% among 370,000; AID 687014;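 active means activation above a cutoff set at the mean of all screened compounds plus 3 SD, cut at about 10% in these data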
LXR ag: LXR-beta agonism as hcDAF-12 counter-screen. shares compounds with hcDAF-12 act. HEK293 Gal4-LXR tk-luc reporter, luminescence, 24 h; normalized: DMSO 0%, positive control 100%. activation, % at 6.8 µM. 3,400 tested, under 10 active;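 active means mean percent activation of the reporter above a cutoff set as the average over tested compounds plus their standard deviation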
hcDAF12 ag: confirmation of H. contortus DAF-12 agonists | shares compounds with hcDAF-12 act | hit rate 61% among 3,400 | activation, % at 6.8 µM | HEK293 hcDAF-12 lit1-tk-luc reporter, luminescence; % of Δ7-dafachronic acid response;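 active means mean activation across triplicate tests above the threshold derived from the earlier primary screen, cut at about 5.5% in these data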
Hits are given with their value; i = inactive; nt = no result given.

SMILES | hcDAF-12 act | DAX1 inh-1 | DAX1 inh-2 | ssDAF-12 act | hgDAF12 agonist | LXR ag | hcDAF12 ag
Cc1ccsc1/C=C1\CCc2ccccc2C1=O | 12.1 | i | i | 1.4 | i | i | 14.0
Cc1ccc(-n2c(=S)[nH]c3nc4c(cc3c2=O)COC(C)(C)C4)cc1 | i | i | i | i | i | nt | nt
Cc1c(N=C2NN=C(c3c[nH]c4ccccc34)CS2)c(=O)n(-c2ccccc2)n1C | 7.0 | i | i | i | i | i | i
C#CCn1c2ccccc2c2nc3ccccc3nc21 | 7.1 | i | i | i | i | i | i
CC(C)c1ccc(NC(=O)[C@@H]2CCC(=O)N2C2OC(=O)c3ccccc32)cc1 (stereo not given in full) | 7.4 | i | i | i | i | i | i
O=C(Nc1nc(-c2cccs2)c(-c2cccs2)s1)C1CCCC1 | 8.1 | i | i | i | i | i | i
Fc1ccc(-n2nnc(-c3cnc4ccccc4c3)n2)cc1 | 9.6 | i | i | i | 10.9 | i | i
O=C(N/N=C\c1cn(-c2ccccc2)nc1-c1ccccc1)c1ccc(Br)o1 | 9.4 | i | i | i | i | i | i
COC(=O)CCCNC(=O)c1ccc2oc(CCCc3ccccc3)nc2c1 | i | i | i | i | i | nt | nt
Cc1nc2c(Cl)c(C)nn2c2c1CCC2 | i | i | i | i | i | nt | nt
O=C(CSc1cccc[n+]1[O-])c1ccccc1Br | i | i | i | i | i | nt | nt
O=C(O)c1cccc(N/N=C/c2sc(N3CCOCC3)nc2-c2ccccc2)c1 | 7.5 | i | i | i | i | i | i
C[C@H](O)[C@@H]1CN2CCc3c([nH]c4cccc(-c5ccccc5)c34)[C@@H]2C[C@@H]1N(C)C(=O)Nc1ccccc1 | i | i | nt | i | i | nt | nt
Nc1c2ccccc2nc2ccccc12 | 14 | i | i | 2.6 | i | i | 25
Cc1ccc(NC(=O)CCc2ccccc2)cc1C | i | i | i | i | i | nt | nt
Cc1ccc(OCC(=O)N/N=C\c2ccc(O)c([N+](=O)[O-])c2)c([N+](=O)[O-])c1 | i | i | i | i | i | nt | nt
CN1CCCCC(NC(=O)CCl)C1=O (stereo not given) | i | i | nt | i | i | nt | nt
CC(C)[C@H](NS(=O)(=O)c1ccc(F)cc1F)C(=O)N1CCC[C@H]1C(=O)NCc1ccccc1 | i | i | nt | i | i | nt | nt
CN(C)c1ccc(C(=O)NC2CCCCN(Cc3ccc(Cl)cc3)C2=O)cc1 (stereo not given) | i | i | nt | i | i | nt | nt
Cc1cc2c(c(=O)o1)[C@@]1(C(=O)N(c3ccccc3)c3ccccc31)C1=C(CCCC1=O)O2 | i | i | nt | i | i | nt | nt
C#CCN1CC(COc2ccccc2)Oc2cccc(Oc3ccc(C(C)C)cc3)c2S1(=O)=O (stereo not given) | i | i | nt | i | i | nt | nt
CCOC(=O)CC[C@H]1CC[C@]2(CCCN(C(=O)c3cccnc3)C2)O1 | i | i | nt | i | i | nt | nt
Cc1ccc(Cn2cc(CN(C)S(=O)(=O)c3ccccc3Br)nn2)cc1 | i | i | nt | i | i | nt | nt
Oc1ccccc1-c1cc(-c2ccccc2)n[nH]1 | 19 | 3.7 | 5.9 | 4.5 | 19 | i | 21
COc1ccc(C2Nc3ccccc3C(=O)N2c2ccc(C)cc2)cc1COc1ccccn1 (stereo not given) | 6.9 | 3.6 | i | i | i | i | 8.7
SMILES | hcDAF-12 act | DAX1 inh-1 | DAX1 inh-2 | ssDAF-12 act | hgDAF12 agonist | LXR ag | hcDAF12 ag
COc1ccc(-c2nc3n(c2C)Cc2ccccc2-3)cc1 | 9.9 | i | i | 2.2 | 12 | i | 7.5
Nn1c(SCC(=O)Nc2ccccc2-c2ccccc2)nnc1-c1cc(-c2ccc(Cl)cc2)n[nH]1 | i | i | nt | i | i | nt | nt
O=C(N/N=C/c1cn(-c2ccccc2)nc1-c1cc2ccccc2o1)c1cccnc1 | 8.6 | i | i | 1.2 | i | i | 11
Cc1cc(C(=O)CN2C(=O)C(=O)N(C3CCCC3)C2=O)c(C)n1-c1ccc(F)cc1 | i | i | i | i | i | nt | nt
COC(=O)c1c[nH]n2c(=O)c(Cl)c(C)nc12 | 8.7 | i | i | i | i | i | i
CCn1ncc(/C=N/NC(=O)c2cc(Cl)ccc2OC)c1C | 8.3 | i | i | i | i | i | i
Cc1nc2nc(-c3ccco3)nn2c(C)c1Cl | 6.8 | i | i | i | i | i | i
O=C(NCCc1cccs1)c1ccc(Cl)cc1 | 7.6 | i | i | i | 10.9 | i | i
Cc1ccc(-c2nc3cccnc3s2)cc1NC(=O)c1ccco1 | 13 | i | i | i | i | i | i
Cc1cc2ncc(-c3ncc(C(F)(F)F)cc3Cl)cn2n1 | 8.3 | i | i | i | 12 | i | 6.7
O=C(CSc1ccccn1)Nc1ccc2c(c1)C(=O)c1ccccc1C2=O | 6.8 | i | i | i | i | i | i
CO/N=C/C(NC(=O)c1ccc(C(F)(F)F)cc1)C(=O)OC (stereo not given) | i | i | i | i | i | nt | nt
CCOc1ccccc1CN1CCN(CC2CC2)CC1CCO (stereo not given) | i | i | i | i | i | nt | nt
c1ccc2sc(NCC3CCCO3)nc2c1 (stereo not given) | 8.2 | 4.2 | i | i | i | i | i
CCC(C)NC(=O)C1CCN(c2nc(OC)nc(OC)n2)CC1 (stereo not given) | i | i | i | i | i | nt | nt
O=C(Nc1ccccn1)c1ccc2ccccc2c1O | 8.4 | i | i | 1.5 | i | i | 8.7
COc1ccc(-c2c(-c3ccc(C#N)cc3)oc(=O)c3cc(OC)c(OC)cc23)cc1 | i | i | i | i | i | nt | nt
Cc1ccc(NC(=O)C2COc3ccccc3O2)nc1 (stereo not given) | 9.5 | i | i | i | 12 | i | 9.4
COc1ccc(CNC(=O)Cn2nc([N+](=O)[O-])cc2C)cc1 | i | i | i | i | i | nt | nt
O=[N+]([O-])c1ccccc1-c1ccc(C(=S)N2CCCC2)o1 | 9.4 | i | i | 1.8 | i | i | 9.7
COc1ccc(OC)c(CN2C(=O)CN(S(C)(=O)=O)CC2(C)c2nnnn2C2CCCC2)c1 (stereo not given) | i | i | nt | i | i | nt | nt
CCCc1nc2c(C)cc(Br)cn2c1Cc1ccc(C)cc1 | 7.4 | i | nt | i | i | i | 10.4
COc1cc(NC(=O)c2cc(-c3ccco3)on2)c(OC)cc1Cl | 6.6 | i | i | i | i | i | 7.7
Cc1cc2c(s1)c1cnn(Cc3c(Cl)ccc(C)c3F)c(=O)c1n2C | i | nt | nt | i | i | nt | nt
COc1cccc(NC(=O)NCCC2=CCCCC2)c1 | i | i | i | i | i | nt | nt
COc1cc(Nc2cc(C)n(-c3cc(OC)cc(OC)c3)c(=O)c2)cc(OC)c1 | i | i | nt | i | i | nt | nt
CCOC(=O)c1cnn(-c2ncnc3sc4c(c23)CCC4)c1N | 7.3 | i | i | i | i | i | i
CC(C)(C)CCN1CCC[C@H](NC(=O)COc2ccc(F)c(Cl)c2)C1 | i | nt | nt | i | i | nt | nt
CCCCCCCCN1C(=O)[C@@H](CC(=O)N2CCN(C(=O)OCC)CC2)C[C@@]2(C(=O)OC)C1=C[C@H](COCc1ccccc1)O[C@@H]2C | i | i | nt | i | i | nt | nt
